# Experimental data taken from PubChem BioAssay (NCATS).
# Results filed as inconclusive are left out. Where a call stands in place of a potency, no number is given. The source made the active and inactive calls. The call rests on the fitted dose curve; in most records, active means well fitted inhibition curve with a large enough effect; inconclusive means small, poorly fitted or top-dose-only effect; inactive means flat fitted curve, though single readings scatter.
# What was measured:
# Assay in all cases: qHTS profiling for inhibitors of Plasmodium falciparum proliferation (AID 504749); further: nearly all actives have a fitted effect of over 60% in size
# Conditions in all cases: P. falciparum in erythrocytes, SYBR Green DNA, 72 h; series mostly up to 28.7 µM
# DIV14 = tested on: DIV14
# Method in brief: (§1)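 Readout was DNA-dye fluorescence from lysed cultures, ex 485/em 535 nm. Parasitized red cells had grown 72 h with compound; data scaled between 0.29 uM artemisinin and DMSO wells and corrected using vehicle-only plates.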
# DIV17 = tested on: DIV17
# Method in brief: as §1
# DIV30 = tested on: DIV30
# Method in brief: as §1
# ECU = tested on: ECU
# Method in brief: as §1
# FAB9 = tested on: FAB9
# Method in brief: as §1
# GB4 = tested on: GB4
# Method in brief: as §1
# HB3 = tested on: HB3
# Method in brief: as §1
# ICS = tested on: ICS
# Method in brief: as §1
# N140 = tested on: N140
# Method in brief: as §1
# P93_24 = tested on: P93_24
# Method in brief: as §1
# PAD = tested on: PAD
# Method in brief: as §1
# PC15 = tested on: PC15
# Method in brief: as §1
# PC26 = tested on: PC26
# Method in brief: as §1
# CP325 = tested on: CP325
# Method in brief: as §1
# CP335 = tested on: CP335
# Method in brief: as §1
# DFO2036 = tested on: DFO2036
# Method in brief: as §1
# Dd2 = tested on: Dd2
# Method in brief: as §1
# P94_40 = tested on: P94_40
# Method in brief: as §1
# CP329 = tested on: CP329
# Method in brief: as §1
# JCK = tested on: JCK
# Method in brief: as §1
# Potency means the concentration at half of the fitted maximal effect.
SMILES,Potency (DIV14),Potency (DIV17),Potency (DIV30),Potency (ECU),Potency (FAB9),Potency (GB4),Potency (HB3),Potency (ICS),Potency (N140),Potency (P93_24),Potency (PAD),Potency (PC15),Potency (PC26),Potency (CP325),Potency (CP335),Potency (DFO2036),Potency (Dd2),Potency (P94_40),Potency (CP329),Potency (JCK)
CNC(=O)c1cc(Oc2ccc(NC(=O)Nc3ccc(Cl)c(C(F)(F)F)c3)cc2)ccn1,2.69 µM (active),3.01 µM (active),1.07 µM (active),8.91 µM (active),inactive,13.5 µM (active),11.2 µM (active),1.12 µM (active),5.01 µM (active),10 µM (active),2.24 µM (active),7.08 µM (active),3.38 µM (active),–,–,–,–,–,–,–
COc1cc([C@@H]2c3cc4c(cc3[C@H](O)[C@H]3COC(=O)[C@H]23)OCO4)cc(OC)c1OC,2.13 µM (active),1.69 µM (active),6.75 µM (active),3.55 µM (active),6.31 µM (active),3.38 µM (active),1.78 µM (active),0.891 µM (active),2.82 µM (active),2.24 µM (active),3.55 µM (active),1.78 µM (active),8.49 µM (active),13.5 µM (active),3.38 µM (active),2.82 µM (active),2.24 µM (active),2.51 µM (active),–,–
COC(=O)Nc1nc2ccc(C(=O)c3ccccc3)cc2[nH]1,–,–,inactive,inactive,inactive,–,inactive,inactive,inactive,inactive,inactive,inactive,–,–,inactive,inactive,inactive,inactive,inactive,inactive
CNCC[C@H](Oc1cccc2ccccc12)c1cccs1,–,3.01 µM (active),10.7 µM (active),11.2 µM (active),inactive,12 µM (active),–,3.16 µM (active),8.91 µM (active),3.16 µM (active),11.2 µM (active),5.01 µM (active),8.49 µM (active),inactive,–,–,6.31 µM (active),10 µM (active),inactive,–
CCOC(=O)c1ccc(C#Cc2ccc3c(c2)C(C)(C)CCS3)nc1,–,inactive,inactive,inactive,inactive,inactive,inactive,–,inactive,inactive,inactive,inactive,–,inactive,–,inactive,inactive,inactive,inactive,inactive
N[C@@H](Cc1ccc(O)c(O)c1)C(=O)O,inactive,inactive,inactive,–,–,inactive,–,–,–,–,–,–,inactive,inactive,–,–,–,–,inactive,–
